Among the test systems are SK-MEL-2 melanoma; EKVX NSCLC; SN12C renal; UO-31 renal; TK-10 renal; A498 renal; CCRF-CEM leukemia; MOLT-4 leukemia; SR leukemia; RPMI-8226 leukemia; OVCAR-8 ovarian; OVCAR-5 ovarian; OVCAR-4 ovarian; SK-OV-3 ovarian; IGROV1 ovarian; OVCAR-3 ovarian; HS 578T breast; NCI/ADR-RES ovarian.
What all share (experiment): NCI-60 one-dose screen, 48 h (100 = growth as untreated, 0 = no growth, -100 = all killed)
Conditions in all cases: 10 µM unless noted

The structures appear in SMILES notation. This is part of a sample that, as a whole, favours compounds with a hit. Of some 83,000 tested, about 20% had one in any assay.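 Assay: single dose, 48 h. Readout: percent growth (0 = no net growth; negative = cell death). Active: <10.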 Unmarked numbers belong to inactive results. Calls of active or inactive are those of the source.

From PubChem BioAssay (NCI) come the findings set out here.

Regarding `COc1ccc(NC(=O)Nc2ccc(-c3ccc(OC)c(OC)c3)nc2C)cc1`, the growth in the assay on SK-MEL-2 melanoma was 79.6%; with EKVX NSCLC it was 91.1%; with SN12C renal, 64.4%; in the assay on UO-31 renal it was 81.7%; in the assay on TK-10 renal it was 60.4%; with A498 renal, 71.9%. In addition, the growth with CCRF-CEM leukemia was 97.2%; in the assay with MOLT-4 leukemia, 85.6%; in the assay on SR leukemia it was 57.3%; with RPMI-8226 leukemia, 83.8%; in the assay with OVCAR-8 ovarian, 47.4%; in the assay on OVCAR-5 ovarian it was 98%. Also, the growth is 29.5% with OVCAR-4 ovarian; 74.8% in the assay with SK-OV-3 ovarian; 77.1% in the assay on IGROV1 ovarian; 102% in the assay on OVCAR-3 ovarian; 40% in the assay with HS 578T breast; 85% in the assay on NCI/ADR-RES ovarian.
For `COC(=O)c1ccc(NC(N)=NCC(C)(C)COc2ccc(C(F)(F)F)cc2)nc1`, the growth is 79.9% in the assay on SK-MEL-2 melanoma; 45.5% with EKVX NSCLC; 51.3% with SN12C renal; 41.1% in the assay on UO-31 renal; 53.9% in the assay with TK-10 renal; 74.2% in the assay with A498 renal. The growth in the assay on CCRF-CEM leukemia is 15.7%; in the assay with MOLT-4 leukemia, 9.32% (active); with SR leukemia it was -32.3% (active); in the assay on RPMI-8226 leukemia, 10.9%; in the assay on OVCAR-8 ovarian, 52.2%; in the assay with OVCAR-5 ovarian it was 72%. Besides, the growth in the assay with OVCAR-4 ovarian is 40.6%; with SK-OV-3 ovarian, 106%; in the assay on IGROV1 ovarian, 21.3%; in the assay on OVCAR-3 ovarian, 50%; with HS 578T breast it was 86.3%; in the assay on NCI/ADR-RES ovarian it was 44.6%.
As to `CC(=O)CC/C=C(\C)[C@H](O)[C@H](C)C(=O)O[C@H]1C[C@H](C)C=C2C=C[C@@]3(C)O[C@@H](O)CC(=O)[C@]3(C)[C@H]21`, the growth in the assay on SK-MEL-2 melanoma was -59.7% (active); in the assay with EKVX NSCLC, -28.8% (active); in the assay with SN12C renal, -11.5% (active); with UO-31 renal it was -28.6% (active); in the assay with TK-10 renal it was -27.4% (active); in the assay on A498 renal, -66.2% (active). For the same molecule, the growth is 4.28% (active) in the assay with CCRF-CEM leukemia; -7.91% (active) with MOLT-4 leukemia; 0.335% (active) in the assay on SR leukemia; -18.5% (active) in the assay on RPMI-8226 leukemia; -14.7% (active) in the assay on OVCAR-8 ovarian; -10% (active) in the assay with OVCAR-5 ovarian. In addition, the growth is -21.9% (active) in the assay on OVCAR-4 ovarian; -25.5% (active) in the assay on SK-OV-3 ovarian; -17.7% (active) in the assay with IGROV1 ovarian; -46.4% (active) in the assay on OVCAR-3 ovarian; -10.1% (active) with HS 578T breast; 0.0427% (active) in the assay with NCI/ADR-RES ovarian.
For the molecule `Cc1ccc(/C=C2/C(=O)Nc3cc(Cl)c(-c4csc(N)n4)cc32)cc1`, the growth in the assay with SK-MEL-2 melanoma was 49.3%; with EKVX NSCLC it was 62.1%; in the assay with SN12C renal it was 81%; with UO-31 renal it was 67.4%; with TK-10 renal, 115%; in the assay with A498 renal it was 79.3%. Moreover, the growth is 43.5% in the assay on CCRF-CEM leukemia; 51.3% in the assay with MOLT-4 leukemia; 23.9% with SR leukemia; 50% with RPMI-8226 leukemia; 82.6% with OVCAR-8 ovarian; 102% in the assay on OVCAR-5 ovarian. Moreover, the growth with OVCAR-4 ovarian was 68.7%; with SK-OV-3 ovarian, 77.7%; with IGROV1 ovarian it was 59.7%; in the assay on OVCAR-3 ovarian, 59.8%; with HS 578T breast, 63.7%; in the assay on NCI/ADR-RES ovarian, 82.9%.
In the case of `Nc1c(C(=O)O)[nH]c(=O)[nH]c1=O`, the growth in the assay on SK-MEL-2 melanoma was 99.5%; in the assay on EKVX NSCLC it was 105%; in the assay with SN12C renal it was 98.3%; with UO-31 renal, 94.2%; with TK-10 renal, 103%; in the assay with A498 renal, 106%. The growth in the assay with CCRF-CEM leukemia is 90.3%; in the assay on MOLT-4 leukemia, 96.2%; in the assay with SR leukemia it was 90.2%; with RPMI-8226 leukemia, 99.9%; in the assay with OVCAR-8 ovarian, 108%; in the assay on OVCAR-5 ovarian it was 105%. Moreover, the growth was 111% with OVCAR-4 ovarian; 102% with SK-OV-3 ovarian; 112% with IGROV1 ovarian; 105% in the assay on OVCAR-3 ovarian; 102% in the assay with HS 578T breast; 108% in the assay on NCI/ADR-RES ovarian.
As for `Cc1nccc2c3ccc(OCc4cn(-c5ccc(Br)cc5)nn4)cc3n(CCCc3ccccc3)c12`, the growth in the assay on SK-MEL-2 melanoma is 107%; in the assay with EKVX NSCLC, 68.9%; in the assay with SN12C renal, 66.9%; with UO-31 renal it was -73.5% (active); in the assay with TK-10 renal, 34.1%; in the assay on A498 renal, 110%. Moreover, the growth with CCRF-CEM leukemia is 15%; in the assay with MOLT-4 leukemia it was 41.2%; in the assay with SR leukemia, -29.8% (active); in the assay on RPMI-8226 leukemia, 8.43% (active); in the assay with OVCAR-8 ovarian, 2.18% (active); in the assay on OVCAR-5 ovarian, 49.6%. Besides, the growth is 63.2% in the assay with OVCAR-4 ovarian; 90% in the assay on SK-OV-3 ovarian; 60.4% in the assay on IGROV1 ovarian; 104% in the assay on OVCAR-3 ovarian; -6.57% (active) in the assay on HS 578T breast; -36.1% (active) in the assay with NCI/ADR-RES ovarian.
As to `CC(C)C(=O)Nc1nc2c(s1)CCCc1ccn(S(=O)(=O)c3ccccc3)c1-2`, the growth in the assay on SK-MEL-2 melanoma is 83.7%; in the assay on EKVX NSCLC, 88.2%; with SN12C renal it was 105%; in the assay on UO-31 renal, 77.1%; with TK-10 renal, 83.6%; with A498 renal, 110%. Further, the growth was 87.2% with CCRF-CEM leukemia; 78% in the assay on MOLT-4 leukemia; 84.3% in the assay on SR leukemia; 87.5% in the assay with RPMI-8226 leukemia; 101% in the assay with OVCAR-8 ovarian; 99.2% with OVCAR-5 ovarian. For the same molecule, the growth in the assay with OVCAR-4 ovarian is 104%; in the assay with SK-OV-3 ovarian, 87.4%; in the assay with IGROV1 ovarian, 107%; in the assay with OVCAR-3 ovarian, 107%; with HS 578T breast it was 101%; with NCI/ADR-RES ovarian, 94.2%.
For the molecule `CC1(C)CC(=O)C2=C(C1)OC1=C(C(=O)CC(C)(C)C1)C2c1ccc(OCc2cn(-c3ccc(F)cc3F)nn2)cc1`, the growth in the assay on SK-MEL-2 melanoma was 93.8%; in the assay on EKVX NSCLC, 99.4%; in the assay with SN12C renal, 99.4%; with UO-31 renal, 89.6%; in the assay on TK-10 renal it was 109%; with A498 renal, 46.9%. Moreover, the growth in the assay on CCRF-CEM leukemia was 84.9%; in the assay with MOLT-4 leukemia, 77.2%; with SR leukemia it was 58.6%; with RPMI-8226 leukemia, 92.7%; with OVCAR-8 ovarian, 95.3%; in the assay on OVCAR-5 ovarian, 124%. In addition, the growth with OVCAR-4 ovarian was 94.4%; in the assay on SK-OV-3 ovarian it was 100%; in the assay with IGROV1 ovarian, 102%; with OVCAR-3 ovarian, 95.3%; with HS 578T breast, 96.2%; in the assay with NCI/ADR-RES ovarian, 94%.
For `CNCCCOc1c(Br)cc(CCNC(=O)/C(Cc2ccc(OC)c(Br)c2)=N/O)cc1Br`, the growth was 40% with SK-MEL-2 melanoma; 65.5% in the assay with EKVX NSCLC; 57.6% with SN12C renal; 41.7% in the assay on UO-31 renal; 74.1% in the assay on TK-10 renal; 39.4% in the assay on A498 renal. Moreover, the growth in the assay on CCRF-CEM leukemia is 31.6%; with MOLT-4 leukemia it was 10.3%; in the assay on SR leukemia, -30.7% (active); in the assay on RPMI-8226 leukemia it was 8.44% (active); with OVCAR-8 ovarian, 73.2%; in the assay with OVCAR-5 ovarian it was 86.7%. The growth with OVCAR-4 ovarian was 27.9%; in the assay with SK-OV-3 ovarian, 63.4%; with IGROV1 ovarian it was 49.5%; with OVCAR-3 ovarian, 65.5%; in the assay on HS 578T breast it was 37.6%; in the assay with NCI/ADR-RES ovarian, 81.3%.
